# Screening results deposited in PubChem by The Scripps Research Institute Molecular Screening Center.
# The list is not random: actives were taken first. Their share in the collection is about 2.9%.
# PLC-beta3 inh: PLC-beta3 (human) inhibition, primary screen; Purified PLC-beta3, fluorogenic substrate, fluorescence; inhibition, % at 12.2 µM; hit rate 0.18% among 370,000; in the data active means inhibition above about 11%;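 further: 0% = median of compound wells on plate and 100% = full blocker control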
# PLC-gamma1 inh: inhibitors of human phospholipase C gamma1. purified PLC-gamma1, fluorogenic substrate, fluorescence. inhibition, % at 12.2 µM. hit rate 0.84% among 370,000. AID 720700; in the data active means inhibition above about 9.5%
# ADAM10 inh: inhibitors of human ADAM10; O14672; recombinant ADAM10, EDANS/DABCYL FRET peptide cleavage, 3 h; inhibition, % at 7 µM; hit rate 0.62% among 370,000; AID 720582;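 active means inhibition above a per-campaign cutoff equal to the mean of compounds falling between control-based bounds plus 3 SD, cut at about 20% in these data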;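 further: 0% = DMSO wells while the 100% control is not disclosed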
# ADAM17 inh: inhibits human ADAM17 | P78536 | hit rate 0.83% among 370,000 | inhibition, % at 6.95 µM | recombinant ADAM17, EDANS/DABCYL FRET peptide cleavage;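 active means inhibition above the mean of compounds lying between control limits plus 3 SD, set per campaign, cut at about 8.5% in these data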;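 further: 0% = DMSO-only wells as the low control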
# KLK7 zymogen act: activators of human kallikrein-7 zymogen. P49862. purified proKLK7, EDANS-DABCYL substrate fluorescence; 100% is mature enzyme control, 0% vehicle. activation, % at 7 µM. hit rate 0.9% among 370,000. AID 652039;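 active means activation above the mean of all tested compounds plus 3 SD, computed per campaign excluding outliers beyond control limits, cut at about 13% in these data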
# Target sequence (P49862 whole entry, looked up): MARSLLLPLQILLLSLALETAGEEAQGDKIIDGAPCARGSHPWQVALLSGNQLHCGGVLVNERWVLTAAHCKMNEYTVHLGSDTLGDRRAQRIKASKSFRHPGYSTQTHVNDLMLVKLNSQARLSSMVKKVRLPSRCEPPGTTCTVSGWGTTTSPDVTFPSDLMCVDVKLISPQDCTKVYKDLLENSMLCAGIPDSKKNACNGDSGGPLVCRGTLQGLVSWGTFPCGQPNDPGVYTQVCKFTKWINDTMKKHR
# KLK7 act conf: proKLK7 activation, confirmation; shares compounds with KLK7 zymogen act; purified proKLK7, EDANS-DABCYL substrate fluorescence; scaled: vehicle 0, mature enzyme 100; activation, % at 7 µM; hit rate 68% among 3,200;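 active means activation, as change over the incubation, above the mean of all tested compounds plus 3 SD, cut at about 13% in these data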
# EDANS interfere: counter-screen for kallikrein-7 activators: EDANS-DABCYL optical interference; shares compounds with KLK7 zymogen act; EDANS-DABCYL substrate fluorescence interference, no enzyme, 4 h; solvent 0%, active enzyme control 100%; activation, % at 7 µM; hit rate 80% among 3,200; AID 686952;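 active means activation above the all-compound mean plus 3 SD, ignoring values outside control-based bounds, cut at about 4.8% in these data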;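 further: value is the 4 h activation minus the activation read at time zero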
# * hit, by the source's call; i = inactive; . = not tested or not shown.
SMILES,PLC-beta3 inh,PLC-gamma1 inh,ADAM10 inh,ADAM17 inh,KLK7 zymogen act,KLK7 act conf,EDANS interfere
Cc1ccc2c(c1)C(CS(=O)(=O)NCc1ccccc1)NC2 (stereo not given),-12,-9,-8,-5,0,.,.
COc1ccc(/C=N/NC(=O)c2nnn(-c3nonc3N)c2-c2cccs2)c(OC)c1,-126,-67,-35,-77,68*,-5,-21
O=c1c2cc3cccnc3nc2ncn1Cc1cccs1,-29,-21,-126,-43,4,.,.
COC(=O)Cn1c(SCc2ccccc2)nc2ccccc21,1,-2,0,1,0,.,.
O=C(O)c1cc2ccc3ccccc3c2oc1=O,i,i,i,i,31*,79*,82*
COc1ccccc1-n1cc(-c2ccc(C)cc2)[nH]c1=S,-4,1,5,1,0,.,.
CCCCOCCCNC(=O)C[C@H]1C(=O)N(Cc2ccc(OC)cc2)C2=CCCCC[C@@]21C(=O)OC,-5,-1,2,-3,0,.,.
Cn1cc(CCC(=O)NCCCc2ccccc2)c2ccccc21,-10,0,-2,0,1,.,.
COC1=CC(=O)OC(c2ccc(C(F)(F)F)cc2)C1 (stereo not given),-2,-2,-1,-4,0,.,.
Cn1c(C(=O)NCCN2CCOCC2)cc2c(=O)n3ccccc3nc21,i,i,i,i,60*,67*,74*
C=CCN1[C@H](Cc2ccccc2)COc2cccc(N3CCCC3)c2S1(=O)=O,-2,-1,-8,-2,0,.,.
Cc1ccc(OCC(=O)NC2CCSc3ccccc32)cc1 (stereo not given),-4,2,4,2,0,.,.
Cc1ccc(C2Nc3ccccc3C(=O)N2CCCN2CCOCC2)cc1 (stereo not given),-365,-261,i,-241,23*,1,2
O=C(Nc1ccc(N2CCCC2)cc1)c1cc(Cl)ccc1Cl,-17,-5,-1,1,0,.,.
CC(=O)N1CCc2cc(S(=O)(=O)NCCC(=O)NCc3ccc(Cl)cc3)ccc21,4,4,1,0,1,.,.
COc1ccc(-n2c(O)c(/C=N/NS(=O)(=O)c3ccc(C)c([N+](=O)[O-])c3)c3ccccc3c2=O)cc1OC,-37,-25,-45,-5,15*,41*,44*
O=C(Nc1nc(Cc2ccccc2)c(-c2ccccc2)n1Cc1ccccc1)c1ccccc1,-20,-14,-18,-2,-7,.,.
CCOC(=O)NN1C(=O)c2ccccc2NC1c1cccs1 (stereo not given),-380,-289,i,-203,14*,16*,15*
O=C(CN1CCCC1)NC1C2CC3CC(C2)CC1C3 (stereo not given),3,0,5,0,0,.,.
CC[C@@H]1C(c2cccc(C)c2)=NN(c2ccccc2)[C@H]1C(=O)N1CCOC1=O,-72,-45,-68,-17,41*,56*,52*
CC(C)CNS(=O)(=O)CC1NCc2cc3c(cc21)OCO3 (stereo not given),-2,-1,-5,-7,0,.,.
COCCn1c(=S)[nH]c2ccc(N(C)C)cc2c1=O,i,i,-182,-59,48*,76*,74*
COc1cc2cc(Oc3ccc4ccc(=O)oc4c3)c(=O)oc2cc1O,-72,-55,-171,-36,37*,36*,40*
CCOC(=O)C1CCN(C(=O)COc2ccc(C(=O)c3ccccc3)cc2)CC1,-4,-5,-1,-2,0,.,.
CCCC(=O)OC12CCCN(C1)/C(=C/c1cccc(N(C)C)c1)C2 (stereo not given),-18,-11,-36,-12,-1,.,.
SMILES,PLC-beta3 inh,PLC-gamma1 inh,ADAM10 inh,ADAM17 inh,KLK7 zymogen act,KLK7 act conf,EDANS interfere
CCNc1nc(Cl)nc(NCc2ccccc2)n1,2,0,6,1,1,.,.
CCN(CC)C(=O)[C@H]1C[C@H](CC(=O)NCCCn2ccnc2)C(=O)N2CCc3c([nH]c4cc(-c5ccco5)ccc34)[C@]12C,-191,-138,-209,-58,95*,69*,74*
CC(=O)Oc1cc(OC(C)=O)c2c(=O)c(-c3ccc4c(c3)OCCCO4)c(C)oc2c1,-303,-219,-266,-105,29*,169*,137*
COc1ccc(-c2c(C(F)(F)F)oc3c(CN4CCN(C)CC4)c(O)ccc3c2=O)cc1,-143,-111,-29,-11,10,.,.
CN(Cc1ccccc1)C(=O)[C@@H]1CCCN1,3,3,-11,-4,0,.,.
C[C@H](O)[C@@H]1C(=O)N2CCc3c([nH]c4ccccc34)[C@@H]2C[C@@H]1N(C)C(=O)Nc1ccccc1,i,-445,i,-448,26*,6,6.5*
N#Cc1nc(/C=C/c2ccccc2)oc1NCCCN1CCOCC1,i,i,i,i,32*,75*,71*
Cc1c(C)c2c(OCC(=O)N3CCC(O)CC3)cc3c(c2oc1=O)CCC(C)(C)O3,i,i,i,i,42*,69*,73*
O=C(C=Cc1cccs1)c1ccccc1,1,0,-6,0,-1,.,.
CC1CCCN(C(=O)c2cc3c(=O)n4ccccc4nc3s2)C1 (stereo not given),i,-418,i,-414,26*,30*,34*
CCOC(=O)c1cc(-c2ccccc2)n[nH]1,0,5,5,2,0,.,.
CC1CCC2(CC1)CCN(CCCOC(=O)Nc1cccc(C(F)(F)F)c1)C2=O (stereo not given),-2,-2,11,3,0,.,.
CC(=O)c1cc(-c2ccc(S(C)(=O)=O)cc2)c(=O)n2c1CCC2,-38,-36,i,-153,1,.,.
Cc1c(Cl)c(=O)oc2cc(OCC(=O)N3CCCC(C)C3)ccc12 (stereo not given),i,i,i,i,45*,70*,69*
O=C1NC(c2ccccc2Cl)Nc2ccccc21 (stereo not given),-463,-383,i,-356,19*,47*,50*
CCn1c2ccccc2c2cc(NC(=O)c3cc4c(C)nn(-c5ccccc5)c4s3)ccc21,-52,-43,-13,-3,-7,.,.
c1ccn2c(c1)nc1c2nc2ccccn21,i,i,i,i,81*,70*,73*
Nn1c(SCc2ccc([N+](=O)[O-])cc2)nnc1-c1n[nH]c2c1CCC2,2,-1,-7,-1,0,.,.
Cc1oc2cc(O)ccc2c(=O)c1Oc1ccc(F)cc1,i,i,i,i,-3,.,.
